High-throughput results: PubChem BioAssay, National Center for Advancing Translational Sciences (NCATS)
NS1 function inh – influenza NS1 inhibition. Potency, µM (series often up to 46.1 µM). 0.4% of 270,000 active. AID 2326; calls by dose curve; also: actives are rising curves; nearly all actives have a fitted effect of over 50% in size
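Growth recovery, yeast-based: influenza A NS1 expressed in S. cerevisiae causes slow growth, and suppressors are detected by OD600. The parent strain without NS1 is used as positive control.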
Pf growth 48h – inhibits P. falciparum growth in the first generation, 48 h; AID 504832; P. falciparum luciferase growth in erythrocytes, 48 h; 5.9% of 310,000 active; Potency, µM (titrated, usually from 28.7 µM), hits mostly inhibitors
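Erythrocytes infected with P. falciparum carrying an integrated firefly luciferase reporter (2% hematocrit, 0.1% parasitemia final) were exposed to compounds in RPMI 1640 with 0.5% Albumax at 37 C, 5% CO2. Growth inhibition was scored as reduced luminescence.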
SARS PLP yeast – inhibitors of SARS-CoV papain-like protease in yeast; S. cerevisiae expressing SARS-CoV PLpro, growth rescue; Potency, µM (top dose mostly 32.9 µM), hits mostly activators; 0.19% of 330,000 active; calls by dose curve; also: nearly all actives have a fitted effect of over 55% in size
Pf growth 96h – P. falciparum growth inhibition at 96 hour, primary screen for plastid delayed-death inhibitors; Potency, µM (series often up to 28.7 µM), actives largely listed as inhibitors; P. falciparum luciferase reporter growth, 96 h; 6.9% of 320,000 active
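Erythrocytes infected with luciferase-expressing P. falciparum were dispensed at 2% hematocrit and 0.05% parasitemia (final), then incubated with compounds 96 hours at 37 C in 5% CO2. Luminescence after detection reagent addition reported growth.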
Each line names hits and unclear results; the compound was inactive in the other large screens. Shown are actives, neighbours in structure and some others; about 10% of the full set was active somewhere. Unless noted, calls follow the shape of the dose curve; as a rule, active = well fitted inhibition curve with a large enough effect; inconclusive = small, poorly fitted or top-dose-only effect, or another doubt; inactive = no such curve, though single readings can be large or run the other way.

COCCCNC(=O)C1CCC(CNS(=O)(=O)c2ccc3c(c2)CC(C)N3C(=O)C2CC2)CC1 (stereo not drawn)	Pf growth 96h 13µM
CC(=O)c1c(C(C)=O)c(C)n(NC(=O)c2ccc(Cl)cc2)c1C	none (no result: Pf growth 48h)
CCCCCCCCCC(=O)NNC(=O)c1c(O)c2ccccc2n(CC)c1=O	none
COc1cc(C(=O)NC(=S)N(C)Cc2ccccc2)cc(OC)c1OC	Pf growth 96h inconclusive
C=CCN1C(=O)c2ccccc2Sc2ccc(C(=O)NC(C)C)cc21	none
Cc1cccc(OCCCC(=O)Nc2ccc(S(=O)(=O)Nc3nccs3)cc2)c1C	Pf growth 96h 3.7µM
O=C(CN(c1ccc(F)cc1)S(=O)(=O)c1ccc2c(c1)OCCO2)NCc1ccccn1	none (no result: Pf growth 96h)
CCc1sc(C(=O)Nc2cc(S(=O)(=O)N3CCOCC3)ccc2OC)cc1C	Pf growth 48h inconclusive, Pf growth 96h inconclusive (no result: NS1 function inh)
O=C(O)C[C@H](NC(=O)CP(=O)(O)O)C(=O)O.[NH-][C@@H]1CCCC[C@@H]1[NH-].[Pt]	none (no result: Pf growth 48h, SARS PLP yeast, Pf growth 96h)
CCCCCn1c(=O)c(C(=O)NCc2ccccc2Cl)c(O)c2ccccc21	Pf growth 48h 7.38µM, Pf growth 96h inconclusive
Cc1c(C(=O)N2CC(C(=O)N3CCCCC3)Oc3ccccc32)oc2ccccc12 (stereo not drawn)	Pf growth 48h inconclusive, Pf growth 96h 13µM (no result: NS1 function inh)
CN(C)Cc1cc(C(F)(F)F)ccc1C(O)(c1ccccc1)c1ccccc1	none (no result: Pf growth 48h, SARS PLP yeast, Pf growth 96h)
Cc1cccc(-n2c(SCc3cc(=O)n4ccsc4n3)nc3ccccc32)c1	Pf growth 48h 2.9µM, Pf growth 96h 4.1µM
CCn1c(=O)c(C(=O)NCc2ccc(F)cc2)c(O)c2ccccc21	Pf growth 96h 11.7µM
CN1/C(=C\C(=O)Nc2ccc(F)cc2)C(C)(C)c2ccccc21	Pf growth 48h 5.2µM, Pf growth 96h inconclusive
O=C(C1=C[C@H](c2ccc3c(c2)OCO3)C[C@H](OCc2ccc(CO)cc2)O1)N1CCOCC1	none
CC(C)c1nnc(NC(=O)CCC(=O)N2CCN(c3ccccn3)CC2)s1	NS1 function inh 1µM
COc1cc2[nH]c(=O)c(C(=O)NCc3ccc(F)cc3)c(O)c2cc1OC	Pf growth 96h 3.29µM
NC(=O)C1CCN(C(=O)C2CC(=O)N(c3ccc(F)cc3)C2)CC1 (stereo not drawn)	none
CCCc1cc(=O)[nH]c(SCC(=O)NCCN2C(=O)CSC2=O)n1	none (no result: NS1 function inh, Pf growth 48h, Pf growth 96h)
Cc1ccc2oc(=O)c3cnn(CC(=O)NCCN4CCOCC4)c3c2c1	Pf growth 96h 9.3µM
CCOc1ccc(-n2nc3c(=O)[nH]nc(C)c3c2C)cc1	none
Cn1nc(C(F)(F)F)c(-c2cccc(C(F)(F)F)c2)c1NC(=O)CSCC(=O)O	Pf growth 48h inconclusive, Pf growth 96h inconclusive
COC(=O)c1c(NC(=O)/C=C/C(=O)O)sc(C)c1-c1ccc(C)c(C)c1	Pf growth 48h inconclusive, Pf growth 96h inconclusive
Cc1ccc(C(C)C)c(OCC#CCN2CCOCC2)c1	none
COc1cc(OC)c(NS(=O)(=O)c2ccc(Cl)c(C(=O)OC(C)C(=O)N3CCCC3)c2)cc1Cl (stereo not drawn)	none
Fc1ccccc1CN1CCCN(C(=S)Nc2cccc(Cl)c2)C1	Pf growth 48h 9.3µM (no result: NS1 function inh)
O=c1[nH]cccc1-c1nc2ccccc2n1Cc1cccc(F)c1	none
CCOC(=O)C1CCN(C(=O)Cn2cnc3sc(C)c(S(=O)(=O)N4CCOCC4)c3c2=O)CC1	Pf growth 48h 1.47µM, Pf growth 96h inconclusive
O=C(COC(=O)CCc1nc2ccccc2c(=O)[nH]1)Nc1ccc2c(c1)OCO2	none
C=CCN1C(=O)/C(=C2/Sc3ccc(OC)cc3N2C)SC1=Nc1ccccc1	none
CN(C)S(=O)(=O)c1cccc(CNCC2COc3ccccc3O2)c1 (stereo not drawn)	none (no result: Pf growth 48h)
CC1CN(S(=O)(=O)c2cccc(-c3cn4cccnc4n3)c2)CC(C)O1 (stereo not drawn)	NS1 function inh inconclusive, Pf growth 48h 7.4µM
CCCCn1c(=O)c(C(=O)Nc2ccccc2N)c(O)c2ccccc21	Pf growth 96h inconclusive
COCCNC(=O)c1cccc(OC2CCN(Cc3ccccc3C)CC2)c1	Pf growth 96h 1.5µM
CC[n+]1ccc(/C=C/c2c[nH]c3ccccc23)cc1	Pf growth 48h 0.52µM, Pf growth 96h inconclusive
CC(=O)c1cccc(OCC(=O)N2CCN(c3ccc(C(F)(F)F)cn3)CC2)c1	Pf growth 96h 7.4µM (no result: NS1 function inh)
C=C(c1ccccc1Cl)[n+]1ccccc1	Pf growth 48h 2.9µM, Pf growth 96h 1.7µM
COc1ccc(C(=O)/C=C/C(=O)N(CC(=O)NC2CCCCC2)Cc2ccccc2)c(O)c1	Pf growth 48h inconclusive, Pf growth 96h 2.6µM
CCCCCC(=O)NNC(=O)c1c(O)c2ccccc2n(CC)c1=O	Pf growth 48h inconclusive, Pf growth 96h 10.4µM
CC1C(c2ccccc2)N(C)C(c2ccccc2)CC1(O)c1ccc(F)cc1 (stereo not drawn)	Pf growth 48h inconclusive (no result: NS1 function inh)
CCc1ccc(C(=O)CSc2nc3cc(S(=O)(=O)N4CCOCC4)ccc3n2CC)cc1	Pf growth 48h inconclusive, Pf growth 96h 10.4µM
CCCN(CCC)C(=O)c1cc2c(=O)[nH]c3ccc(C)cc3c2s1	Pf growth 48h inconclusive (no result: NS1 function inh)
CCN(CC)c1ccc(N=C2C(=O)Nc3ccccc32)cc1	Pf growth 48h 3.3µM, Pf growth 96h inconclusive
Cc1[nH]c2ccccc2c1/C=N/NC(=O)c1cc(-c2ccncc2)nc2ccccc12	Pf growth 48h inconclusive, Pf growth 96h 6.57µM
COC(=O)[C@@H](NC(=O)N(C1CCCCC1)C1CCCCC1)C(C)C	Pf growth 96h 1.7µM
CC(=O)OC1N=C(c2ccccc2)c2cc(C)ccc2NC1=O (stereo not drawn)	none
CC1(C)OC2CC3C4CC(F)C5=CC(=O)C=CC5(C)C4(F)C(O)CC3(C)C2(C(=O)CO)O1 (stereo not drawn)	Pf growth 48h inconclusive, Pf growth 96h 5.9µM
N#[N+]c1ccc(Nc2ccccc2)cc1	none (no result: Pf growth 48h, SARS PLP yeast, Pf growth 96h)
CN(CC(=O)Nc1ccccc1Cl)CC(=O)Nc1cccc2ccccc12	none (no result: NS1 function inh, Pf growth 48h, Pf growth 96h)
Cc1nn(CC(=O)N2CCN(C)CC2)c(=O)c2ccccc12	Pf growth 96h 7.4µM
CCOC(=O)N1CCC(n2c(SCC(=O)Nc3ccccc3OC)nc3ccccc3c2=O)CC1	Pf growth 48h 10.4µM
CCOC(=O)C1CCN(C(=O)CN2C(=O)COc3ccc(C(C)(C)C)cc32)CC1	Pf growth 96h 10µM
COc1ccc2c(/C=C/c3cc[n+](C)cc3)c[nH]c2c1	Pf growth 48h 1.2µM, Pf growth 96h 0.52µM
CCC(C)[C@H](NC(=O)NCc1ccccc1Cl)C(=O)O (stereo partly drawn)	none (no result: Pf growth 96h)
Cc1cc(C)n2nc(SCC(=O)Nc3ccc(F)cc3[N+](=O)[O-])nc2n1	none (no result: NS1 function inh, Pf growth 48h, Pf growth 96h)
CC(C)N1CCN(Cc2cc3ccccc3[nH]2)CC1CCO (stereo not drawn)	none
CCCC(=O)NC(c1ccc(OC)cc1)c1ccc2cccnc2c1O (stereo not drawn)	Pf growth 48h 1.3µM, Pf growth 96h inconclusive
Cn1nnnc1Sc1ncnc2scc(-c3cccs3)c12	Pf growth 48h inconclusive, Pf growth 96h inconclusive (no result: NS1 function inh)
Cc1c(C(=O)N2CCCCC2)c(S(=O)(=O)N2CCc3ccccc32)c(C)n1C	Pf growth 48h inconclusive, SARS PLP yeast inconclusive
